# High-throughput results (PubChem BioAssay)
# USP8 block: inhibitors of human USP8 deubiquitinase | P40818 | purified USP8, Ub-rhodamine cleavage fluorescence, 30 min | inhibition, % at 20 µM | actives 4.2% (n = 47,000) | AID 1645853
# USP7 block: blocks human USP7 ubiquitin-rhodamine cleavage; inhibition, % at 20 µM; actives 0.3% (n = 47,000); purified USP7, Ub-rhodamine cleavage fluorescence
# Target sequence (Q93009 whole entry, looked up): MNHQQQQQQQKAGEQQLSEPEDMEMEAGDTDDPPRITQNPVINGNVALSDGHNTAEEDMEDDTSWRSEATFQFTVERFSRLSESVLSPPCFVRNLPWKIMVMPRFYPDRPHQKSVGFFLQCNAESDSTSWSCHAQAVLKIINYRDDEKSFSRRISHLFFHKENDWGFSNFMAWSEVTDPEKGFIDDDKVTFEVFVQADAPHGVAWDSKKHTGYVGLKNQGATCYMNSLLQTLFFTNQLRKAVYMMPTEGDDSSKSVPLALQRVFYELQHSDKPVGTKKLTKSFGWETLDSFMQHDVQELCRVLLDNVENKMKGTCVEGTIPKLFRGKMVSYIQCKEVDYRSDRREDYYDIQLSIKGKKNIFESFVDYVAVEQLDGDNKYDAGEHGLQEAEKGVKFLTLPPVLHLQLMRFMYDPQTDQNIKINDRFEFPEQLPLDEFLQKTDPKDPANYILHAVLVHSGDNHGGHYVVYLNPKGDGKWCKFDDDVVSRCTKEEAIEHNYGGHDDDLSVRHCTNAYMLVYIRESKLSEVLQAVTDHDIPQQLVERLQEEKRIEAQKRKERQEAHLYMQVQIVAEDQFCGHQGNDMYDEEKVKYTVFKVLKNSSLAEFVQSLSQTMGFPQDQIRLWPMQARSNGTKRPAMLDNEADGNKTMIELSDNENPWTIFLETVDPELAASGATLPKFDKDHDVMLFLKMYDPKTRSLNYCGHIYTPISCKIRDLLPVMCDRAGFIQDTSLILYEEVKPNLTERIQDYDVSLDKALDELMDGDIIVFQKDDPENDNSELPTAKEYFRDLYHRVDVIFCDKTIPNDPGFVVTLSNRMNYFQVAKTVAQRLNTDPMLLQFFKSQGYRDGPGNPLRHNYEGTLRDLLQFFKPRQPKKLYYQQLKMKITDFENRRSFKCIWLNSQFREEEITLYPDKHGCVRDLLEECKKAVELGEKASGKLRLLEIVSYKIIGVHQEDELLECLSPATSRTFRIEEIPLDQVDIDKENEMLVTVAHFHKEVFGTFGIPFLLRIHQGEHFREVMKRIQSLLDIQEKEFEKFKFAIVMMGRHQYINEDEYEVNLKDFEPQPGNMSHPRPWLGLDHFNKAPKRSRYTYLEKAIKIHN
# USP10 block: blocks human USP10 ubiquitin-rhodamine cleavage; Q14694; purified USP10, Ub-rhodamine fluorescence, 60 min; inhibition, % at 20 µM; actives 1.1% (n = 47,000)
# OTUD3 block: human OTUD3 deubiquitinase inhibition. inhibition, % at 25 µM. Q5T2D3. actives 0.7% (n = 47,000). purified OTUD3, Ub-rhodamine fluorescence, 2 h
# UCHL1 inh: human UCHL1 deubiquitinase inhibition; P09936; purified UCHL1, Ub-rhodamine cleavage fluorescence; inhibition, % at 20 µM; actives 0.2% (n = 47,000); AID 1645859
# Active calls of the source: *; . = no result shown. Sampled rows, rich in hits. Any-hit rate of the full collection: about 5%. Rule as the data show it: active = inhibition above about 30%; inactive = the rest.
SMILES,USP8 block,USP7 block,USP10 block,OTUD3 block,UCHL1 inh
CC(C)c1nccn1-c1cccc(C2CCN(C(=O)c3ccn[nH]3)CC2)n1,11,3,0,5,3
N#Cc1cccc(NC(=O)CC(=O)Nc2ccc3nc4n(c(=O)c3c2)CCCCC4)c1,56*,9,9,-7,0
Cc1ccc2[nH]c3c(=O)n(CCC4=CCCCC4)cnc3c2c1,31*,10,1,10,3
COc1ccccc1OCCCn1c(CNC(=O)c2ccco2)nc2ccccc21,3,-4,1,-8,0
CC(C)=CCC/C(C)=C/COc1ccc(/C=C2\C(=O)N(O)[C@@H](C)C(=O)N2O)cc1,4,-18,38*,6,1
N=C1/C(=C/c2cn(Cc3ccccc3)c3ccccc23)C(=O)N=C2SC(C(F)(F)F)=NN12,10,10,43*,-20,0
COc1ccc(NC(=O)N2CCN(C3=CC4=NCC(C)N4C=N3)CC2)c(C)c1 (stereo not drawn),7,4,3,10,0
O=C1Nc2cc(C(=O)N3CCN(c4ccccn4)CC3)ccc2N2CCCCC12 (stereo not drawn),-18,-2,-3,6,1
O=C(Nc1ccc(F)cc1)c1c(O)c2cccnc2n(-c2ccccc2)c1=O,10,4,2,-2,2
Cc1ccccc1Cn1ccc(NS(=O)(=O)c2cn(C)nc2C)n1,-3,-2,3,9,-1
COc1ccccc1Nc1ncc(C(=O)NCc2ccc3c(c2)OCO3)c2ccccc12,63*,6,11,10,1
COc1ccc(C2c3[nH]c4ccccc4c3C[C@@H]3C(=O)N(c4ccc5c(c4)OCCO5)C(=O)N23)cc1 (stereo partly drawn),-69,-74,-15,-47,-80
COc1ccc2c(Cl)c(C(=O)Nc3ccc(S(=O)(=O)N(C)Cc4ccccc4)cc3)sc2c1,2,9,42*,-4,1
Cc1cc(C)cc(NS(=O)(=O)c2c[nH]c(-c3nnc(C)o3)c2)c1,3,.,2,-4,0
CCN1CCN(c2nc(F)c3c(c2F)S(=O)(=O)CCN3Cc2ccccc2)CC1,-2,-17,2,6,0
O=C1NC(=N/N=C/c2ccccc2)SC1Cc1cc(C(F)(F)F)ccc1Cl (stereo not drawn),-45,13,47*,29,1
CCc1nnc(-c2nnc(NCCCN3CCOCC3)c3ccccc23)o1,2,1,0,14,4
COc1ccc(OC)c(NC(=O)Cn2cnc3c(c(C)c(C)n3-c3ccccc3)c2=O)c1,32*,3,0,-2,8
O=C(Nc1cc(S(=O)(=O)Nc2ccc(Cl)cc2)ccc1O)c1cc2c(s1)CCC2,99*,60*,70*,8,33*
CC(Nc1cc(-c2ccccc2F)nc(-c2ccncc2)n1)c1ccccc1 (stereo not drawn),2,5,-7,-48,-2
Cc1ccc(C(=O)NCCn2c(-c3ccncc3)nc3cccnc32)cc1F,-16,-8,-7,-17,-12
CCOC(=O)c1cnc(Nc2cc(OC)ccc2OC)c2ccccc12,12,0,-10,-2,-1
O=C(Nc1cc(F)c2nc(N3CCOCC3)ccc2c1)C1CC1,59*,-4,-8,6,7
CCCC[C@@H](O)/C=C(C)/C=C/C=C/C(=O)N1CCCC1=O,-17,0,0,3,-2
CCCCOc1cccc(C(=O)Nc2cccc3cccnc23)c1,27,13,12,12,8
SMILES,USP8 block,USP7 block,USP10 block,OTUD3 block,UCHL1 inh
CCn1c(=O)c2cc(OC)c(OC)cc2n(CC(=O)c2ccc(OC)c(OC)c2)c1=O,0,4,-2,22,3
Cc1ccccc1NC(=O)Cc1nc(-c2cccc3ccccc23)cs1,73*,-3,0,0,-2
COc1cc(O)c2c(c1)COC(=O)c1c(O)cc(C)cc1O2,-6,1,1,17,1
COc1cc(NC(=O)Cc2ccccc2)ccc1NC(=O)c1cc2ccccc2o1,8,10,34*,11,4
C[C@@H]1CCC2(C)CC[C@]3(C)C(=CCC4[C@@]5(C)CCC(O)C(C)(C)C5CC[C@]43C)C2[C@H]1C (stereo partly drawn),6,1,0,6,1
Cc1ccccc1NC(=O)Cn1cc(S(=O)(=O)Cc2ccccc2)c2ccccc21,35*,20,7,0,6
O=C1NC[C@@H](CCC(=O)N2CCCC2)N2C[C@@H](NCc3ccccc3)C[C@@H]12,0,30*,-2,-14,-2
O=C(Nc1cc(F)c2nc(N3CCOCC3)ccc2c1)C1CCC1,78*,-4,0,-8,3
CCc1ncc(CN2CCC3(CC2)Nc2cc(Cl)ccc2C2=NCCN23)cn1,2,2,-2,10,1
O=[N+]([O-])c1cccc(-c2csc(-c3ccc4c(c3)OCO4)n2)c1,31*,5,-1,17,3
COc1cccc(CC(=O)N2CC[C@@H]3CN(C)S(=O)(=O)[C@@H]3CC2)c1,-26,1,-1,-7,-2
COCCN1C(=O)c2[nH]nc(-c3ccccc3O)c2C1c1cccc(OCc2ccccc2)c1 (stereo not drawn),65*,-2,22,-5,12
Cc1ccc(NS(=O)(=O)c2ccc(-c3c(C)noc3C)cc2)cc1,14,-133,7,14,7
CC(=O)Nc1cc(C(=O)NC2CCCC2)c2ccc(C)nc2c1,34*,-9,-7,0,4
CCOc1ccc(NC(=O)CSCc2nc(-c3ccc(OC)c(OC)c3)no2)cc1,34*,4,-1,13,3
CC(=O)NC(Cc1cccc(F)c1)C(=O)NC1CCN(C(=O)C2CCCCC2)CC1 (stereo not drawn),0,4,-1,7,2
N#Cc1cccnc1N1CCN(C(=O)Nc2cccc3ccccc23)CC1,91*,-25,0,11,18
COc1cccc(-n2cnc3cc(C(=O)NCc4ccncc4)ccc3c2=O)c1,58*,0,1,15,0
Nc1cccc(-c2nc(-c3ccc(Cl)cc3)co2)c1,22,-2,-2,-2,3
CCc1ccc(C(CC(=O)Nc2ccc3c(c2)OCO3)NC(=O)C(F)(F)F)cc1 (stereo not drawn),37*,11,6,18,0
CC(=O)c1cc(-c2ccc(F)cc2)n(CC(=O)Nc2cccc(C)c2C)c1C,41*,11,35*,35*,1
O=C(NCCCN1CCc2ccccc2C1)c1cc2c(s1)CS(=O)(=O)C2,46*,0,-11,-16,-6
Cc1ccccc1NC(=O)Nc1ccccc1OCc1cc(=O)n2cccc(C)c2n1,46*,23,40*,40*,-2
